For 10 compounds, growth results are on record in PubChem BioAssay (NCI).

Compounds without any hit were thinned out: in the full panel of roughly 83,000, 20% have a hit.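 48-hour exposure, single concentration, 96-well plates; percent growth endpoint where 0 means no net growth. Active: below 10.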 Unmarked numbers belong to inactive results. The source made the active and inactive calls.

Among the test systems are SK-MEL-2 melanoma; EKVX NSCLC; SN12C renal; UO-31 renal; TK-10 renal; ACHN renal; A498 renal; CCRF-CEM leukemia; MOLT-4 leukemia; SR leukemia; OVCAR-8 ovarian; OVCAR-5 ovarian; OVCAR-4 ovarian; SK-OV-3 ovarian; IGROV1 ovarian; OVCAR-3 ovarian; HS 578T breast; NCI/ADR-RES ovarian; RPMI-8226 leukemia; CAKI-1 renal.
Test in all cases: NCI-60 one-dose screen, 48 h (100 = growth as untreated, 0 = no growth, -100 = all killed)
Holding throughout (conditions): 10 µM unless noted

In the case of `Cc1cc2c3ccccc3ccc2[n+]2ccccc12`, the growth in the experiment with SK-MEL-2 melanoma was 40.5%; with EKVX NSCLC it was 14.5%; in the experiment on SN12C renal it was -7% (active); in the experiment on UO-31 renal, 56.9%; with TK-10 renal, 88.4%; with ACHN renal it was 95.1%. Besides, the growth in the experiment with A498 renal was 9.14% (active); with CCRF-CEM leukemia, 48.7%; with MOLT-4 leukemia, 2.74% (active); in the experiment with SR leukemia it was -22.5% (active); in the experiment on OVCAR-8 ovarian it was -28.5% (active); in the experiment with OVCAR-5 ovarian it was 81.1%. In addition, the growth with OVCAR-4 ovarian is 31.6%; in the experiment on SK-OV-3 ovarian, 71.5%; with IGROV1 ovarian it was 34%; in the experiment on OVCAR-3 ovarian, 27.1%; with HS 578T breast it was -23.7% (active); in the experiment on NCI/ADR-RES ovarian it was 46.7%.

With `NC(N)=N/N=C(/c1ccccc1)c1ccc(F)cc1`, the growth is -15.1% (active) in the experiment on SK-MEL-2 melanoma; 35.1% in the experiment with EKVX NSCLC; 17.2% with SN12C renal; -8.69% (active) in the experiment with UO-31 renal; 50.5% in the experiment on TK-10 renal; 29.3% with ACHN renal. Further, the growth with A498 renal was -16.6% (active); in the experiment on CCRF-CEM leukemia, -14.3% (active); with MOLT-4 leukemia, -10.1% (active); with SR leukemia, -19.4% (active); in the experiment with OVCAR-8 ovarian, -65.7% (active); in the experiment with OVCAR-5 ovarian it was 4.37% (active). The growth in the experiment on OVCAR-4 ovarian was 27.9%; in the experiment with SK-OV-3 ovarian, 17.6%; in the experiment with OVCAR-3 ovarian, -48.8% (active); with HS 578T breast, -13.4% (active); in the experiment on NCI/ADR-RES ovarian, -37.3% (active).

Regarding `NC(CSC(c1ccccc1)(c1ccccc1)c1ccc(Cl)cc1)C(=O)O` (configuration not stated), the growth in the experiment on SK-MEL-2 melanoma is -9.63% (active); in the experiment with EKVX NSCLC it was 27.1%; with SN12C renal, 27.5%; in the experiment on UO-31 renal, 65%; with TK-10 renal it was 64.8%; in the experiment on ACHN renal it was 53%. Also, the growth in the experiment with A498 renal was 26.7%; with CCRF-CEM leukemia, 3.48% (active); in the experiment on MOLT-4 leukemia, 6.35% (active); with SR leukemia, -24.5% (active); in the experiment with OVCAR-8 ovarian, -15.9% (active); with OVCAR-5 ovarian, 12.2%. The growth with OVCAR-4 ovarian was 63.2%; with SK-OV-3 ovarian it was 17.2%; with OVCAR-3 ovarian it was -41.4% (active); with HS 578T breast, -36.2% (active); with NCI/ADR-RES ovarian it was -20.5% (active).

In the case of `COc1cc(-c2nn(-c3ccc(Br)cc3)cc2C(=O)O)ccc1O`, the growth is 83.1% in the experiment with SK-MEL-2 melanoma; 87.2% in the experiment on EKVX NSCLC; 109% in the experiment on SN12C renal; 82.4% in the experiment with UO-31 renal; 125% in the experiment with TK-10 renal; 112% with ACHN renal. Moreover, the growth in the experiment with A498 renal was 107%; in the experiment with CCRF-CEM leukemia it was 90.1%; in the experiment with MOLT-4 leukemia, 78.7%; in the experiment on SR leukemia, 84.1%; in the experiment with RPMI-8226 leukemia it was 95.7%; in the experiment with OVCAR-8 ovarian, 105%. For the same compound, the growth with OVCAR-5 ovarian is 122%; in the experiment with OVCAR-4 ovarian, 101%; with SK-OV-3 ovarian, 100%; with IGROV1 ovarian, 91.2%; in the experiment with OVCAR-3 ovarian, 101%; in the experiment on NCI/ADR-RES ovarian, 104%.

On to `CCN(CC)c1ccc2c(c1)Oc1nc(N)c(C#N)c(N)c1C2Sc1ccc(SC)cc1` (configuration not stated), for which the growth with SK-MEL-2 melanoma is -59.6% (active); in the experiment with EKVX NSCLC, -3.97% (active); in the experiment with SN12C renal, -13.4% (active); with UO-31 renal, -79.8% (active); in the experiment with TK-10 renal it was -35.7% (active); in the experiment with ACHN renal, -46.5% (active). Also, the growth in the experiment with A498 renal is 90%; in the experiment with CCRF-CEM leukemia it was -15.5% (active); in the experiment with MOLT-4 leukemia, -10.7% (active); in the experiment on SR leukemia it was -18.8% (active); in the experiment with RPMI-8226 leukemia, -37.3% (active); with OVCAR-8 ovarian, -7.42% (active). Moreover, the growth in the experiment on OVCAR-5 ovarian was -27.1% (active); in the experiment on OVCAR-4 ovarian it was -2.7% (active); in the experiment with SK-OV-3 ovarian, -4.96% (active); in the experiment with IGROV1 ovarian it was -13.9% (active); in the experiment with OVCAR-3 ovarian, -30.4% (active); in the experiment on HS 578T breast, 26%. Besides, the growth with NCI/ADR-RES ovarian is 10.8%.

Consider `COc1ccc(-c2cc(-c3ccc(Nc4ccnc5cc(Cl)ccc45)cc3)nc(N3CCOCC3)n2)cc1`, for which the growth is 90.3% in the experiment with SK-MEL-2 melanoma; 90.4% in the experiment with EKVX NSCLC; 49.2% in the experiment with SN12C renal; 87.8% in the experiment on UO-31 renal; 9.38% (active) with TK-10 renal; 80.7% with ACHN renal. Besides, the growth is 86.6% with A498 renal; 3.53% (active) in the experiment with CCRF-CEM leukemia; 23.9% in the experiment on MOLT-4 leukemia; -18% (active) in the experiment with SR leukemia; -1.81% (active) with RPMI-8226 leukemia; 135% with OVCAR-5 ovarian. In addition, the growth is -52.1% (active) in the experiment with OVCAR-4 ovarian; 101% in the experiment on SK-OV-3 ovarian; 103% in the experiment with IGROV1 ovarian; 2.68% (active) in the experiment with OVCAR-3 ovarian; -11.4% (active) with HS 578T breast; 20.8% in the experiment with NCI/ADR-RES ovarian.

Consider `O=c1ccccc(-c2ccc(Br)cc2)c1O`, for which the growth is 12% in the experiment with SK-MEL-2 melanoma; 6.92% (active) in the experiment with EKVX NSCLC; 6.62% (active) in the experiment on SN12C renal; -10.6% (active) in the experiment with UO-31 renal; 21.5% in the experiment on TK-10 renal; 6.35% (active) with ACHN renal. Besides, the growth in the experiment on A498 renal was 31.7%; in the experiment with CCRF-CEM leukemia, 3.29% (active); in the experiment with MOLT-4 leukemia it was 5.09% (active); in the experiment on SR leukemia, 4.69% (active); in the experiment on RPMI-8226 leukemia it was 9.5% (active); with OVCAR-8 ovarian, 13%. Moreover, the growth was 54.9% with OVCAR-5 ovarian; 30% in the experiment on OVCAR-4 ovarian; 19.7% with SK-OV-3 ovarian; 12.4% in the experiment on IGROV1 ovarian; 25.8% with OVCAR-3 ovarian; 51.8% in the experiment on HS 578T breast. The growth with NCI/ADR-RES ovarian was 7.78% (active).

Consider `COc1cc2nc(N3CCCC3)nc(NCc3ccccc3)c2cc1OC`, for which the growth in the experiment with SK-MEL-2 melanoma was 106%; in the experiment with EKVX NSCLC it was 74.7%; in the experiment on SN12C renal, 69.6%; in the experiment on UO-31 renal, 52.1%; with TK-10 renal, 100%; in the experiment with CAKI-1 renal it was 65.8%. In addition, the growth in the experiment with A498 renal was 36.3%; in the experiment on CCRF-CEM leukemia, 5.92% (active); in the experiment with MOLT-4 leukemia it was 35.4%; in the experiment on RPMI-8226 leukemia it was 12.7%; in the experiment on OVCAR-8 ovarian, 78.9%; in the experiment with OVCAR-5 ovarian, 80.4%. In addition, the growth with OVCAR-4 ovarian is 57.2%; in the experiment on SK-OV-3 ovarian, 96%; with IGROV1 ovarian it was 90.4%; with OVCAR-3 ovarian, 68.1%; with HS 578T breast it was 73.7%; in the experiment with NCI/ADR-RES ovarian, 72.4%.

Consider `Cc1cc(C)nc(SC2=C(Nc3ccc(O)cc3)C(=O)N(Cc3ccccc3)C2=O)n1`, for which the growth is 96.1% [40 µM] with SK-MEL-2 melanoma; 77.4% [40 µM] in the experiment on EKVX NSCLC; 94.3% [40 µM] with SN12C renal; 70.8% [40 µM] in the experiment on UO-31 renal; 110% [40 µM] with TK-10 renal; 64.4% [40 µM] in the experiment on CAKI-1 renal. For the same compound, the growth in the experiment with A498 renal was 112% [40 µM]; in the experiment with CCRF-CEM leukemia it was 39.1% [40 µM]; in the experiment with MOLT-4 leukemia, 58% [40 µM]; with SR leukemia, 73.6% [40 µM]; with RPMI-8226 leukemia, 38.8% [40 µM]; in the experiment on OVCAR-8 ovarian, 111% [40 µM]. In addition, the growth was 120% [40 µM] with OVCAR-5 ovarian; 85.6% [40 µM] in the experiment with OVCAR-4 ovarian; 94.3% [40 µM] in the experiment with SK-OV-3 ovarian; 81.4% [40 µM] in the experiment with IGROV1 ovarian; 80.9% [40 µM] with OVCAR-3 ovarian; -13.2% [40 µM] (active) with HS 578T breast. For the same compound, in the experiment with NCI/ADR-RES ovarian, the growth was 69% [40 µM].

As for `O=C1Nc2cc(-c3ccc(O)cc3)ccc2/C1=C/c1ccc[nH]1`, the growth was 2.16% (active) in the experiment with SK-MEL-2 melanoma; 12% with EKVX NSCLC; 13.6% in the experiment with SN12C renal; -3.39% (active) in the experiment with UO-31 renal; 4.81% (active) in the experiment on ACHN renal; 2.43% (active) in the experiment on CAKI-1 renal. Also, the growth is -3.08% (active) in the experiment on A498 renal; 6% (active) in the experiment on CCRF-CEM leukemia; 7.4% (active) in the experiment with MOLT-4 leukemia; 5.01% (active) in the experiment on SR leukemia; 3.47% (active) with RPMI-8226 leukemia; 12.3% in the experiment with OVCAR-8 ovarian. The growth was 19% in the experiment on OVCAR-5 ovarian; 26.3% with OVCAR-4 ovarian; 8.32% (active) with SK-OV-3 ovarian; 13% in the experiment on IGROV1 ovarian; 4.63% (active) with OVCAR-3 ovarian; 18.1% in the experiment with HS 578T breast. The growth in the experiment on NCI/ADR-RES ovarian is -1.85% (active).
